According to PubChem BioAssay (NCI):
Where “and” joins values, the source holds several entries; their conditions need not be identical. Equal entries are not always repeated. The panel holds about 83,000 compounds, 20% with a hit somewhere; the sample as a whole holds those more often.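 48-hour exposure, single concentration, 96-well plates; percent growth endpoint where 0 means no net growth. Active: below 10.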 Calls of active or inactive are those of the source.

System: HT29 colon
Experiment: NCI-60 one-dose screen, 48 h (100 = growth as untreated, 0 = no growth, -100 = all killed)
Conditions: 10 µM unless noted
Procedure: Growth inhibition of the HT29 human tumor cell line is measured as a screen for anti-cancer activity. Cells are grown in 96 well plates and exposed to the test compound for 48 hours. Compounds are tested at a single concentration, which is 10^-5 M for most compounds. The reported endpoint is percent growth (GI% or GIPRCNT), where numbers from 0 - 100% represent growth inhibition, and numbers from -100% - 0 represent cell death. For example, a value of 40 represents 60% growth inhibition. A value of 0 means no net growth occurred over the course of the experiment. A value of -40 indicates 40% of cells at the beginning of the experiment died by the end of the experiment. A value of -100 means all cells are dead at the end of the experiment.
NCI-60 Human Tumor Cell Lines Screen was performed using the standard one-dose NCI protocol, which is described in more detail at https://dtp.cancer.gov/discovery_development/nci-60/default.htm.
Compounds with GIPRCNT values below 10 were considered active. Activity score was based on GIPRCNT using the following formula: […]
Score is 0 for GIPRCNT values of 100 or above, 50 for GIPRCNT values of 0, and 100 for GIPRCNT values of -100.

| SMILES | growth |
| --- | --- |
| O=C(Nc1ccccc1)OCC(CN1CCCCC1)OC(=O)Nc1ccccc1 (stereo not given) | 69.6% (inactive) and 87.2% (inactive) |
| COC(=O)c1cc(C(=O)OC)cc([N+](=O)[O-])c1 | 111% (inactive) |
| C/C(=C\c1ccccc1)C(O)C(=O)c1nc2ccc([N+](=O)[O-])cc2[nH]c1=O (stereo not given) | 102% (inactive) |
| O=C(N=C1C(=O)C2(CCCCC2)C2(N=C(c3ccccc3)OC2=O)C12CCCCC2)c1ccccc1 (stereo not given) | 51.5% (inactive) |
| CCN(CC)Cc1cc2[nH]c3c4ccc(Cl)cc4ncc3c2cc1OC | 10.2% (inactive) and 9.65% (active) |
| Cc1onc(-c2c(F)cccc2Cl)c1-c1ncc(-c2ccc(Cl)cc2)o1 | 23.3% (inactive) and 21.8% (inactive) |
| CCN(CC)CCO/N=C1\CC(c2ccc(OC)c(OC)c2)Oc2ccccc21 (stereo not given) | 74.8% (inactive) |
| Cc1ccc(NC(=S)N/C=C(\c2ccccc2)S(=O)Cc2ccccc2)c(C)c1 (stereo not given) | 108% (inactive) |
| COC(=O)c1nc(N)nc(C(=O)OC)c1C(=O)c1cccc2ccccc12 | 104% (inactive) |
| OCCSc1ccc(Cl)cc1 | 104% (inactive) and 88.1% (inactive) |
| O=C1Cc2ccccc2C(=O)N1 | 88.9% (inactive) |
| O=C(O)C#Cc1ccc(Cl)cc1 | 98.1% (inactive) |
| CC(=O)Oc1ccc(C2(c3ccc(OC(C)=O)cc3)C(=O)Nc3ccccc32)cc1 | 112% (inactive) and 131% (inactive) |
| Clc1ccc2c(c1)N(C1CCCN(Cc3ccccc3)C1)c1ccccc1S2 (stereo not given) | 76.7% (inactive) |
| Cc1nc(Nc2ccc(Cl)cc2)c2cnn(-c3ccccc3)c2n1 | 97.2% (inactive) |
| CCN(CC)C(=S)SCCO | 99.8% (inactive) |
| Cc1cc(NC(=O)NC(=O)c2ccccc2N(C)C)ccc1Oc1ncc(Br)cn1 | -15.9% (active) and 17% (inactive) |
| CN(C)C(=N)N=C(N)N | 98.6% (inactive) and 113% (inactive) |
| CCNCc1ccccc1 | 98.8% (inactive) |
| Cc1ccc2cccc([N+](=O)[O-])c2n1 | 99% (inactive) and 96% (inactive) |

| SMILES | growth |
| --- | --- |
| CC1(C)CC(=O)NC1=O | 99.8% (inactive) |
| O=S(=O)(O)c1ccc2cc(O)ccc2c1 | 103% (inactive) |
| NNC(=O)Nc1ccccc1 | 106% (inactive) |
| CC1NC(C)c2ccc3ccccc3c2O1 (stereo not given) | 99.8% (inactive) |
| CC1CC(O)CC(C)(C)C1.CC1CC(O)CC(C)(C)C1.CC1CC(O)CC(C)(C)C1.CC1CC(O)CC(C)(C)C1.[Ti] (stereo not given) | 97.2% (inactive) |
| CC(O)CCNC(c1ccccc1)C(O)c1ccccc1 (stereo not given) | 97.3% (inactive) |
| CCN(C)c1ccccc1 | 103% (inactive) |
| CN(C)CC(CN(C)C)C(O)c1ccccc1 (stereo not given) | 100% (inactive) |
| COc1ccc(CCNC(=S)NN)cc1OC | 104% (inactive) |
| CCCCC/C(C)=N\NC(N)=S | 55.3% (inactive) |
| CC(C)(C)OC(=O)NCCc1ccc(N)cc1 | 95.6% (inactive) |
| COc1ccc(/C=N/NC(N)=S)cc1 | 102% (inactive) |
| CCOC(=O)C1=C(C)NC(C)=C(C(=O)OCC)C1 | 101% (inactive) and 102% (inactive) |
| O=P(O)(O)OC1C(OP(=O)(O)O)C(OP(=O)(O)O)C(OP(=O)(O)O)C(OP(=O)(O)O)C1OP(=O)(O)O.[Cu+2] (stereo not given) | 96.5% (inactive) |
| CN(C)C(=S)N(C)C | 95.6% (inactive) |
| CC1=CC(=O)c2cccc(NC3=NCCO3)c21 | 101% (inactive) |
| COc1cc(NCCCCCNC(C)C)c2ncccc2c1 | 85.9% (inactive) and 67.1% (inactive) |
| O=C1C=CC[C@H](/C=C/c2ccccc2)O1 | 29.8% (inactive) and 28.4% (inactive) |
| CCOC(=O)c1ccncc1 | 104% (inactive) |
| CC(=O)Nc1cscc1NC(C)=O | 96.2% (inactive) |
